Experimental data taken from PubChem BioAssay (NCATS).
Several values for one entry are separate records, joined by “and”; a condition that tells them apart may be missing. Equal values may be shown once. Inconclusive results are not listed. Activity calls are given as the source filed them. Unless noted, calls follow the shape of the dose curve; as a rule, active = well fitted curve in the direction sought with a large enough effect; inconclusive = small, poorly fitted or top-dose-only effect, or another doubt; inactive = no such curve, though single readings can be large; an effect the other way counts as inactive or inconclusive.

Tests used:
[1] = AP1 Signaling Pathway (AID 357; active = well fitted curve in either direction with a large enough effect, not every such curve was filed as active;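 also: ME-180 reporter cells stimulated with EGF at its EC50 level; % is scaled to controls: 0 for no effect and ±100 for the full control effect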)
Procedure, shortened: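 AP-1-bla ME-180 cells, Opti-MEM + 0.5% dialyzed FBS, plated overnight 37 °C. Cpd titration + EC50 EGF, 5 h 37 °C. CCF4 2.5 h RT; ex 405, em 460/530 ratio → %activity, AC50.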

[2] = NFAT Signaling Pathway (AID 444; active = well fitted curve in either direction with a large enough effect, not every such curve was filed as active;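 also: carbachol stimulus at about its EC50 of 1 µM final; % is scaled to controls: 0 for no effect and ±100 for the full control effect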); settings: Jurkat NFAT-bla M1, carbachol, beta-lactamase ratio, 5 h; at 17.2 µM (top of the series) unless noted
Procedure, shortened: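 Jurkat cells carrying an NFAT-driven β-lactamase reporter and co-transfected muscarinic M1 receptor were treated with compound plus carbachol (1 uM final, an EC50 level) for 5 h at 37 °C. CCF4 loading followed for 1 h at RT; 460/530 nm ratio gave %activity.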

[3] = Stat Signaling Pathway (AID 446; active = well fitted curve in either direction with a large enough effect, not every such curve was filed as active;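 also: ME-180 cervical cancer cells given 40 pM IL-6 alongside compound; SIE-controlled beta-lactamase reporter measured as 460/530 nm FRET emission ratio; % is scaled to controls: 0 for no effect and ±100 for the full control effect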)
Procedure, shortened: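 Reporter line: ME-180 cervical carcinoma, SIE-beta-lactamase. Treatment: compound with 40 pM IL-6, 5 hrs, 37 C, in low-serum OPTI-MEM with 10 mM HEPES pH 7.3. Detection: 460/530 nm fluorescence.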

[4] = target: Glucocorticoid receptor (Homo sapiens) (UniProt P04150); experiment: GR-GFP Redistribution (AID 450;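 active = compounds whose dose series gives a full or clear partial fitted curve of increased nuclear translocation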; also: potency is read from the fitted curve at half-maximal effect); settings: U2OS GR-GFP nuclear translocation, laser cytometry, 2 h
[5] = target: Glucocorticoid receptor (Homo sapiens) (UniProt P04150); experiment: GR-EFC Redistribution (AID 451; calls by dose curve; also: potency is read from the fitted curve at half-maximal effect); settings: CHO-K1 GR-EFC translocation, beta-gal luminescence, 2 h
Procedure, shortened: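 CHO-K1 cells stably expressing nuclear-localized β-gal enzyme acceptor and GR fused C-terminally to the enzyme donor fragment; ligand-driven nuclear translocation restores β-gal by complementation. Compounds titrated up to 46 uM final, 2 h at 37 °C; luminescence read.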

[6] = target: Mitogen-activated protein kinase 10 (Mus musculus) (UniProt Q61831); experiment: JNK3 AlphaScreen Assay (AID 530; active = well fitted curve in either direction with a large enough effect, not every such curve was filed as active;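 also: kinase came from lysate of stimulated human HepG2 cells; signal reports phosphorylation of biotinylated GST-cJun 1-79 at Ser73 with 10 µM ATP; % is scaled to controls: 0 for no effect and ±100 for the full control effect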)
Procedure, shortened: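 Inhibitors reduce antibody binding to phosphorylated biotin-cJun, lowering AlphaScreen luminescence. Lysates from HepG2 cells pre-activated by IL-1beta plus TNF-alpha supplied JNK3; compounds were titrated.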

[7] = target: 3',5'-cyclic-AMP phosphodiesterase 4B (Homo sapiens) (UniProt Q07343); experiment: qHTS Assay for Inhibitors of PDE-IV (AID 607; active = well fitted activation curve with a large enough effect in the main read-out, with a control signal flat, not every such curve was filed as active; also: % of control where 0% means no effect)
Procedure, shortened: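 Cell-based read-out of cAMP via a modified cyclic nucleotide-gated channel and membrane potential dye (535/590 nm) in HEK293 cells expressing PDE4 endogenously. Compounds tested up to 22.9 uM final; 100 uM RO 20-1724 reference.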

[8] = qHTS Assay for Lipid Storage Modulators (AID 1519; calls by dose curve); settings: Drosophila S3 cells, BODIPY lipid droplet/cell ratio, laser cytometry, cells loaded with oleic acid; for activity change, negative = inhibition: at 25.7 µM (top of the series)
Procedure, shortened: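 Cells seeded at 5,000 per well were treated with compounds over a concentration series and loaded with oleic acid (400 uM, as added). Lipid droplet fluorescence (488 nm excitation, 500-530 nm channel) was read by laser-scanning cytometry and normalized to 20 uM Triacsin C.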

[9] = target: Ubiquitin carboxyl-terminal hydrolase 1 (Homo sapiens) (UniProt O94782); experiment: Inhibitors of USP1/UAF1: Pilot qHTS (AID 504865);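 also: rhodamine fluorescence freed from ubiquitin-rhodamine substrate followed over time; top concentration of the series differs between compounds; % is scaled to controls: 0 for no effect and ±100 for the full control effect; nearly all actives have a fitted effect of over 35% in size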
Procedure, shortened: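 In 50mM HEPES pH 7.8 containing 0.5mM EDTA, 1mM TCEP, 0.1 mg/ml BSA and 0.01% Tween-20, 1nM USP1/UAF1 is exposed to compound for 15 min, then Ub-Rho (150nM final) is added and fluorescence is read over time.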

[10] = S16 Schwann cell viability assay (CellTiter-Glo assay) (AID 624031);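 also: cellular ATP luminescence as a viability measure; plate controls were DMSO-treated cells for no effect and cell-free wells for full effect; nearly all actives have a fitted effect of over 70% in size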
Procedure, shortened: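 Luminescent ATP read-out (CellTiter-Glo) after 24 h compound exposure of native S16 rat Schwann cells at 37 °C. Signals were normalized between cell-free wells and DMSO-treated cells, set as 0% activity.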

[11] = qHTS profiling for inhibitors of Plasmodium falciparum proliferation (AID 504749); also: potency is read from the fitted curve at half-maximal effect;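 as to activity, negative = inhibition: 0% = DMSO vehicle and full inhibition = artemisinin control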; as to all read-outs here: nearly all actives have a fitted effect of over 60% in size; settings: P. falciparum in erythrocytes, SYBR Green DNA, 72 h; for activity, negative = inhibition: at 12.8 µM (top of the series)
Procedure, shortened: (§1)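 Parasite proliferation within erythrocytes, 72 h exposure. Endpoint: SYBR Green I fluorescence after overnight lysis at room temperature. Controls: 0.29 uM artemisinin, DMSO.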

AS120 = experiment: as above; settings: P. falciparum in erythrocytes, SYBR Green DNA, 72 h; series mostly up to 12.8 µM
Procedure, shortened: as §1

C2A = experiment: as above; settings: P. falciparum in erythrocytes, SYBR Green DNA, 72 h; series mostly up to 12.8 µM
Procedure, shortened: as §1

CP237 = experiment: as above; settings: P. falciparum in erythrocytes, SYBR Green DNA, 72 h; series mostly up to 12.8 µM
Procedure, shortened: as §1

CP238 = experiment: as above; settings: P. falciparum in erythrocytes, SYBR Green DNA, 72 h; series mostly up to 12.8 µM
Procedure, shortened: as §1

CP252 = experiment: as above; settings: P. falciparum in erythrocytes, SYBR Green DNA, 72 h; series mostly up to 12.8 µM
Procedure, shortened: as §1

FAB9 = experiment: as above; settings: P. falciparum in erythrocytes, SYBR Green DNA, 72 h; series mostly up to 12.8 µM
Procedure, shortened: as §1

HB3 = experiment: as above; settings: P. falciparum in erythrocytes, SYBR Green DNA, 72 h; series mostly up to 12.8 µM
Procedure, shortened: as §1

JCK = experiment: as above; settings: P. falciparum in erythrocytes, SYBR Green DNA, 72 h; series mostly up to 12.8 µM
Procedure, shortened: as §1

PAD = experiment: as above; settings: P. falciparum in erythrocytes, SYBR Green DNA, 72 h; series mostly up to 12.8 µM
Procedure, shortened: as §1

[12] = measured here: cell count channel max response
[13] = measured here: lipid channel max response

Glucocorticoid receptor (Homo sapiens), sequence (P04150 whole entry, looked up, the tested form may be a part): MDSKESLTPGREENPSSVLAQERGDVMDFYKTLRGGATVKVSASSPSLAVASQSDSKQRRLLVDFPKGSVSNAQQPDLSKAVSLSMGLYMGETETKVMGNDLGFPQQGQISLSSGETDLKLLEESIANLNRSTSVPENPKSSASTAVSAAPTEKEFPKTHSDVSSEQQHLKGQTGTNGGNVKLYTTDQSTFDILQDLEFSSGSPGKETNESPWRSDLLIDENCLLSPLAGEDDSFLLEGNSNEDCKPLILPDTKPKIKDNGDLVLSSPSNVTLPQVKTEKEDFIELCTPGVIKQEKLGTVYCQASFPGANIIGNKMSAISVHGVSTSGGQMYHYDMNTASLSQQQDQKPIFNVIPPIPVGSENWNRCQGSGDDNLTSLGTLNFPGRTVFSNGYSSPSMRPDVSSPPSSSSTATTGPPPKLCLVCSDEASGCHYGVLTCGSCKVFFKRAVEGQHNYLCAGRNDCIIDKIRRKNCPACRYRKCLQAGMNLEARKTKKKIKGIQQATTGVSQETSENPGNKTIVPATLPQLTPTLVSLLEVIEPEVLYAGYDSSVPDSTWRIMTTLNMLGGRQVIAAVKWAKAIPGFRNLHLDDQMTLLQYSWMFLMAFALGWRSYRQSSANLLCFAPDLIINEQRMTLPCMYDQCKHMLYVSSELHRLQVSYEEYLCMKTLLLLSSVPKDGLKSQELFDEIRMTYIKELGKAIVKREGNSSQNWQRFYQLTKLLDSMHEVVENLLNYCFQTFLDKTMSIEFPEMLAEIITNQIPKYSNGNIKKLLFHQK
Ubiquitin carboxyl-terminal hydrolase 1 (Homo sapiens), sequence (O94782 whole entry, looked up): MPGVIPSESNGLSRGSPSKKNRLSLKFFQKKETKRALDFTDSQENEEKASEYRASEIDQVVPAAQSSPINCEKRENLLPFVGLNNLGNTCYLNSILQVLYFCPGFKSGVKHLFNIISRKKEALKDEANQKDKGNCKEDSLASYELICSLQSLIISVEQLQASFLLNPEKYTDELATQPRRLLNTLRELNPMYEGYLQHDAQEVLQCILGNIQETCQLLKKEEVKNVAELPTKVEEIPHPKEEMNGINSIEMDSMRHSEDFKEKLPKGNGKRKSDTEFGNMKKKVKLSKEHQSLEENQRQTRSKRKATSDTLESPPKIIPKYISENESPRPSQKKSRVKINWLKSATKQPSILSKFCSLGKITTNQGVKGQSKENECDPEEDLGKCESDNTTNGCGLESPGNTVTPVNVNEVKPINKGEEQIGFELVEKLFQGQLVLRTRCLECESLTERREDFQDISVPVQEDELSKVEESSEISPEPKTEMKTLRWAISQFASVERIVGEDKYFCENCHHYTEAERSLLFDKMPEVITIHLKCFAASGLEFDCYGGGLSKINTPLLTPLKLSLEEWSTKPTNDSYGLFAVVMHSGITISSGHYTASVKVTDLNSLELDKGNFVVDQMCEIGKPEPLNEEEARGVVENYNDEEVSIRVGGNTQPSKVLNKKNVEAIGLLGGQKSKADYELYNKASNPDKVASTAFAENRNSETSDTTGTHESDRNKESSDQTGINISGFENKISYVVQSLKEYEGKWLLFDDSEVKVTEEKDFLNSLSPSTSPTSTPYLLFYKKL
3',5'-cyclic-AMP phosphodiesterase 4B (Homo sapiens), sequence (Q07343 whole entry, looked up): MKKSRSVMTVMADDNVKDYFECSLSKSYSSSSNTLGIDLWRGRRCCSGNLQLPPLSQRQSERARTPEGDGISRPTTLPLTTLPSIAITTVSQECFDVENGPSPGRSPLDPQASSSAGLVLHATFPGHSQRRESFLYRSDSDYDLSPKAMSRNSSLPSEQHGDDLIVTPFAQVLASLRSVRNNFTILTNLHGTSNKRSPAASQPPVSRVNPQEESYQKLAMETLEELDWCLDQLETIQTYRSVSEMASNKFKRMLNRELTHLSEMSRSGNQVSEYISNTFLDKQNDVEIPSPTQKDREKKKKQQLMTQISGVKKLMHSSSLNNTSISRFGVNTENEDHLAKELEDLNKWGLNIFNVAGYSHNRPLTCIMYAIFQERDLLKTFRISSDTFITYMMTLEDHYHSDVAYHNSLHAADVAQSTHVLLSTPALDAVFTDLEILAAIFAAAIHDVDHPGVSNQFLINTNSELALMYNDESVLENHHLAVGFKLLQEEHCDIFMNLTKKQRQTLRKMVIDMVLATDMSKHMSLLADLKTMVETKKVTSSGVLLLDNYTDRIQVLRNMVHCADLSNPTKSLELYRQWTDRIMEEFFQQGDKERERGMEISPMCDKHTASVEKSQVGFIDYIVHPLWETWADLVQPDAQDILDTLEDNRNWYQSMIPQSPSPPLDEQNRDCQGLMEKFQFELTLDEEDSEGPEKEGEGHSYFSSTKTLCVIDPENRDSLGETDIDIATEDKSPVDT

NC[C@@H]1O[C@H](O[C@@H]2[C@H](O[C@@H]3O[C@H](CO)[C@@H](O)[C@@H]3O)[C@@H](O)[C@@H](N)C[C@H]2N)[C@@H](N)[C@H](O)[C@@H]1O
-8.12%: max response [8, 12]
-11.1%: max response [8, 13]
inactive: outcome [1] | activity change, negative = inhibition [2] -8.79% | outcome [3] | Potency [4] > 20.6 µM | Potency [5] > 20.6 µM | Potency [6] | outcome [7] | activity change, negative = inhibition [8] -2.12% | Potency [9] | outcome [10] | activity, negative = inhibition ([11]; parasite line A) -3.69% | activity, negative = inhibition ([11]; parasite line B) 2.48% | Potency (AS120) | Potency (C2A) | Potency (CP237) | Potency (CP238) | Potency (CP252) | Potency (FAB9) | Potency (HB3) | Potency (JCK) | Potency (PAD)

CC(C)(C)NC[C@@H](O)COc1ccccc1C1CCCC1
-12.5%: max response [8, 13]
-14.9%: max response [8, 12]
inactive: outcome [1] | activity change, negative = inhibition [2] -6.56% | outcome [3] | Potency [5] > 20.6 µM | Potency [6] | activity change, negative = inhibition [8] 1.2% | Potency [9]
active: Potency [4] 4.85 µM | Potency ([11]; parasite line B) 3.16 µM | Potency (AS120) 3.98 µM | Potency (CP237) 3.55 µM | Potency (CP238) 3.16 µM | Potency (CP252) 3.16 µM | Potency (HB3) 3.16 µM | Potency (JCK) 3.16 µM | Potency (PAD) 3.16 µM

C[C@H](CCC(=O)NCC(=O)O)[C@H]1CC[C@H]2[C@H]3[C@@H](C[C@@H](O)[C@]12C)[C@]1(C)CC[C@H](O)C[C@@H]1C[C@@H]3O
inactive: outcome [1] | activity change, negative = inhibition [2] 15.3% | outcome [3] | Potency [4] > 20.6 µM | Potency [5] > 20.6 µM | Potency [6] | outcome [7] | activity change, negative = inhibition [8] 0.864% | Potency [9]
-0.773%: max response [8, 13]
-1.04%: max response [8, 12]

CC(C)(C)NC(=O)[C@@H]1CC[C@@H]2[C@@H]3CC[C@@H]4NC(=O)C=C[C@@]4(C)[C@H]3CC[C@]21C
-13.3%: max response [8, 13]
inactive: outcome [1] | activity change, negative = inhibition [2] 3.14% | outcome [3] | Potency [4] > 20.6 µM | Potency [5] > 20.6 µM | Potency [6] | outcome [7] | activity change, negative = inhibition [8] -1.87% | Potency [9] | outcome [10] | activity, negative = inhibition ([11]; parasite line A) 6.77% | activity, negative = inhibition ([11]; parasite line B) -2.48% | Potency (AS120) | Potency (C2A) | Potency (CP237) | Potency (CP238) | Potency (CP252) | Potency (FAB9) | Potency (HB3) | Potency (JCK) | Potency (PAD)
-11.6%: max response [8, 12]

C1CCN2C[C@@H]3C[C@@H](CN4CCCC[C@H]34)[C@H]2C1
inactive: outcome [1] | activity change, negative = inhibition [2] -16.7% | outcome [3] | Potency [4] > 20.6 µM and > 46 µM | Potency [5] > 20.6 µM and > 46 µM | Potency [6] | outcome [7] | activity change, negative = inhibition [8] -1.82% | Potency [9] | outcome [10] | activity, negative = inhibition ([11]; parasite line A) 5.24% | activity, negative = inhibition ([11]; parasite line B) 14.7% | Potency (AS120) | Potency (C2A) | Potency (CP237) | Potency (CP238) | Potency (CP252) | Potency (FAB9) | Potency (HB3) | Potency (JCK) | Potency (PAD)
-5.58%: max response [8, 13]
-3.93%: max response [8, 12]

Cc1ncc([N+](=O)[O-])n1C[C@H](O)CCl
6.22%: max response [8, 13]
8.08%: max response [8, 12]
inactive: outcome [1] | activity change, negative = inhibition [2] -7.59% | outcome [3] | Potency [4] > 20.6 µM | Potency [5] > 20.6 µM | Potency [6] | outcome [7] | activity change, negative = inhibition [8] -1.27% | Potency [9] | outcome [10] | activity, negative = inhibition ([11]; parasite line A) 1% | activity, negative = inhibition ([11]; parasite line B) 10.5% | Potency (AS120) | Potency (C2A) | Potency (CP237) | Potency (CP238) | Potency (CP252) | Potency (FAB9) | Potency (HB3) | Potency (JCK) | Potency (PAD)

Cc1onc(-c2ccccc2Cl)c1C(=O)N[C@H]1C(=O)N2[C@H]1SC(C)(C)[C@H]2C(=O)O
inactive: outcome [1] | activity change, negative = inhibition [2] -2.89% | outcome [3] | Potency [4] > 20.6 µM | Potency [5] > 20.6 µM | Potency [6] | outcome [7] | activity change, negative = inhibition [8] -0.309% | Potency [9] | outcome [10] | activity, negative = inhibition ([11]; parasite line A) 10.5% | activity, negative = inhibition ([11]; parasite line B) 7.79% | Potency (AS120) | Potency (C2A) | Potency (CP237) | Potency (CP238) | Potency (CP252) | Potency (FAB9) | Potency (HB3) | Potency (JCK) | Potency (PAD)
6.25%: max response [8, 12]
7.41%: max response [8, 13]

CC[C@H]1NC(=O)c2cc(S(N)(=O)=O)c(Cl)cc2N1
inactive: outcome [1] | activity change, negative = inhibition [2] -14.6% | outcome [3] | Potency [4] > 20.6 µM | Potency [5] > 20.6 µM | Potency [6] | activity change, negative = inhibition [8] -1.77% | Potency [9] | outcome [10] | activity, negative = inhibition ([11]; parasite line A) -8.58% | activity, negative = inhibition ([11]; parasite line B) 18.4% | Potency (AS120) | Potency (C2A) | Potency (CP237) | Potency (CP238) | Potency (CP252) | Potency (FAB9) | Potency (HB3) | Potency (JCK) | Potency (PAD)
0.892%: max response [8, 12]
-1.37%: max response [8, 13]

CC(=C(CCOP(=O)(O)O)SC(=O)c1ccccc1)N(C=O)Cc1cnc(C)nc1N
-2.64%: max response [8, 13]
inactive: outcome [1] | activity change, negative = inhibition [2] 2.39% | outcome [3] | Potency [4] > 20.6 µM | Potency [5] > 20.6 µM | Potency [6] | outcome [7] | activity change, negative = inhibition [8] 0.981% | Potency [9] | outcome [10] | activity, negative = inhibition ([11]; parasite line A) -4.37% | activity, negative = inhibition ([11]; parasite line B) 20.3% | Potency (AS120) | Potency (C2A) | Potency (CP237) | Potency (CP238) | Potency (CP252) | Potency (FAB9) | Potency (HB3) | Potency (JCK) | Potency (PAD)
-3.81%: max response [8, 12]
